PolyA inhibitor – polyadenylation inhibitors in yeast reporter cells, primary screen, luminescence, S. cerevisiae; S. cerevisiae SKY197-pL101 polyadenylation reporter, beta-gal luminescence; efflux-impaired pdr1/pdr3 knockout yeast; score 100 = 6 SD above DMSO; activity score, % at 12 µM; 300,000 compounds, 0.02% hits; AID 1875, 2009;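 active means lowest replicate activity score at least 50, where 100 means six control SD above control mean; inconclusive means lowest score under 50 but half or more replicates reach 50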;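 further: yeast exposed to compound for 9 h at 30 °C; higher score means more reporter readthrough which indicates perturbed polyadenylation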
ssDAF12 agonist – S. stercoralis DAF-12 nuclear receptor activators, primary screen, cell-based, luminescence, HEK293, GRIP1 co-expression, lit1-tk-luc. HEK293 ssDAF-12/GRIP1 lit1-tk-luc reporter; % of 3 µM dafachronic acid response. activation, % at 6.8 µM. 370,000 compounds, 1% hits;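 active means activation above the mean over all tested compounds plus 3 SD, cut at about 0.9% in these data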
DAX1 inh-1 – DAX1 (NR0B1) inhibitors, primary screen, cell-based, HEK293, Gal4-DAX1, luciferase luminescence; Nuclear receptor subfamily 0 group B member 1 (Homo sapiens), P51843; HEK293 Gal4-DAX1 luciferase reporter; inhibition, % at 6.75 µM; 340,000 compounds, 0.99% hits; AID 504766, 2011;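 active means inhibition above the mean over all tested compounds plus 3 SD, cut at about 4.2% in these data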;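 further: inhibition shows as a rise in luminescence from relieved DAX1 repression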
Target sequence (P51843 207-470 limits assumed): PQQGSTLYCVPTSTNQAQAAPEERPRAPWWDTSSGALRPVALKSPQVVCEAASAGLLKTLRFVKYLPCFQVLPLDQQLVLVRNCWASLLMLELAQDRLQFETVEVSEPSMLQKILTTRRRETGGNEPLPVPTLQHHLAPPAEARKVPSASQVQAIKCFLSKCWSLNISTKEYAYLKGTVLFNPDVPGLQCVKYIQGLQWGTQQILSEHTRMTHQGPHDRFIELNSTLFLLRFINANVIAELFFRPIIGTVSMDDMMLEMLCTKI
hcDAF-12 act – H. contortus DAF-12 nuclear receptor activators, primary screen, cell-based, luminescence, HEK293, lit1-tk-luc reporter; HEK293 hcDAF-12 lit1-tk-luc reporter; 0% DMSO, 100% Δ7-dafachronic acid; activation, % at 6.8 µM; 370,000 compounds, 1.4% hits; AID 652067, 2013;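 active means activation above the mean of all tested compounds plus 3 SD, cut at about 5.5% in these data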
DAX1 inh-2 – DAX1 (NR0B1) inhibitors on StAR promoter, primary screen, cell-based, luminescence, SF-1 (NR5A1), full-length DAX-1 | HEK293T StAR-luciferase reporter, SF-1/DAX-1 repression relief | inhibition, % at 6.8 µM | 370,000 compounds, 1.1% hits;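 active means inhibition above the mean over all tested compounds plus 3 SD, cut at about 3.6% in these data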;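 further: higher inhibition means more luminescence from relief of DAX-1 repression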
hgDAF12 agonist – H. glycines DAF-12 receptor agonists, primary screen, cell-based, luminescence, HEK293, GAL4 fusion, UAS-luciferase. activation, % at 6.8 µM. HEK293 GAL4-hgDAF12 UAS-luciferase reporter, agonist luminescence; normalized to butyrate control. 370,000 compounds, 1.8% hits. Nuclear hormone receptor DAF-12 (Heterodera glycines), GAL4 fusion;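 active means activation above a cutoff set at the mean of all screened compounds plus 3 SD, cut at about 10% in these data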
Large screens that a line does not name were inactive. Compounds with a hit are over-represented: about 4.1% of the library has one in this group of screens.

OC(c1ccc(Cl)cc1)c1ncc(-c2ccccc2F)[nH]1 (stereo not given)	none (no result: PolyA inhibitor, DAX1 inh-1)
F[B-](F)(F)c1cncnc1	none (no result: PolyA inhibitor, DAX1 inh-1)
C[C@H]1CN(S(=O)(=O)C(C)(C)C)[C@@H](CCO)/C1=C\c1ccccc1	none (no result: PolyA inhibitor, DAX1 inh-1)
CC(C)C(=O)Nc1nnc(COc2ccc(Cl)cc2)s1	none
CC1CCN(C(=O)CSc2nnc(-c3ccco3)o2)CC1	none
Cc1ccc(NC(=O)Nc2ccc3c(c2)OCO3)nc1	hgDAF12 agonist 13
CCCCn1nnc(N(C(=O)c2cccs2)C(=O)c2cccs2)n1	DAX1 inh-1 5.7
C/C(Cn1nnc([N+](=O)[O-])n1)=N\NC(=O)c1ccccc1	none
Clc1ccc(-c2cc(CSc3ccccc3)on2)cc1	hgDAF12 agonist 13
C=C(C)C1(O)OC(=O)C=C1OC (stereo not given)	hcDAF-12 act 6.5
CC(C)COc1ccc(CNC(=S)Nc2ccccc2)cc1Cl	none
CC(=O)OCC(=O)C1(O)CCC2C3CCC4=CC(=O)CCC4(C)C3C(O)CC21C (stereo not given)	DAX1 inh-2 3.7 (no result: PolyA inhibitor)
COCC(C)NC(=S)Nc1ccccc1[N+](=O)[O-] (stereo not given)	ssDAF12 agonist 2.4
Cc1nc(-c2nc(C(=O)NNS(C)(=O)=O)cs2)cs1	none
CC(C)[C@H](NC(=O)c1ccccc1)C(=O)N1CCC[C@H]1C(=O)NCCc1ccccc1Cl	none (no result: PolyA inhibitor, DAX1 inh-1)
CC1=C(C(=O)Nc2ccccn2)C(c2ccccc2Cl)NC(=S)N1 (stereo not given)	hgDAF12 agonist 11
CC(C)(C)C(=O)N1CCC[C@]2(CC[C@H](CCC#N)O2)C1	none (no result: PolyA inhibitor, DAX1 inh-1)
COc1ccc(CN2CN(S(=O)(=O)c3cccs3)c3nc4ccccc4nc32)cc1	hgDAF12 agonist 13
O=C(N/N=C\c1ccc2c(c1)OCO2)c1cncc(Br)c1	none
COc1ccccc1-n1cnc2cc(NCc3ccccn3)ccc21	none
CCn1ncc(Br)c1C(=O)Nc1ccc2c(c1)OCCO2	none
Cc1sc(NC(=O)c2ccco2)c(C(Nc2ccccn2)c2ccccc2)c1C (stereo not given)	hgDAF12 agonist 11
O=C(NCCc1ccc(Cl)cc1)c1ccc2c(c1)ncn2C1CCCCC1	none (no result: PolyA inhibitor, DAX1 inh-1)
CC(C)N1CCC(C)(C(=O)Nc2ccc(Cl)c(Cl)c2)C1 (stereo not given)	none (no result: PolyA inhibitor, DAX1 inh-1)
Cc1ccc(CSc2ncnc3c2cnn3-c2ccccc2)cc1	none
O=c1oc(-c2cc3ccccc3o2)nc2sc3c(c12)CCCC3	ssDAF12 agonist 4.2
O=C(CN1C(=O)C2CC=CCC2C1=O)Nc1nc2ccccc2[nH]1 (stereo not given)	DAX1 inh-1 5.4
COc1cccc(NC(=O)C(=O)NCCC2CCCCN2S(=O)(=O)c2cccs2)c1 (stereo not given)	DAX1 inh-2 4.1
COc1cccc(NC(=O)C2(C)CCN2C(=O)CCc2ccc(Cl)cc2Cl)c1 (stereo not given)	ssDAF12 agonist 1.6 (no result: PolyA inhibitor, DAX1 inh-1)
CN(C(=O)c1ccco1)c1nc(-c2ccc(F)cc2)cs1	DAX1 inh-1 5.2
CN(C)/C=N/S(=O)(=O)c1ccc(Cl)cc1	DAX1 inh-1 4.4
O=C(COC(=O)Cc1ccc(S(=O)(=O)N2CCOCC2)s1)NCc1ccccc1	PolyA inhibitor 903
O=C1C=C(O)c2c(O)cc(O)c(O)c2C1=O	DAX1 inh-1 5.2
Cc1ccc(C)c(OCC(=O)Nc2nonc2NC(=O)COc2cc(C)ccc2C)c1	DAX1 inh-1 5.3
Cc1csc(Nc2ccc(C(=O)O)cc2)n1	none
CC(=O)Nc1ccc(NC(=O)CCS(=O)(=O)c2ccc3c(c2)oc(=O)n3C)cc1	none
Cc1cc(C)c(C)c(S(=O)(=O)NCC(=O)N2CCCC2)c1C	ssDAF12 agonist 0.9
Cc1ccc(/C=N/Nc2ncc(Cl)cc2Cl)s1	none
Cc1ccc(-n2c(SCc3cccc(F)c3)nc3ccccc3c2=O)cc1	none (no result: PolyA inhibitor, DAX1 inh-1)
O=C1CCC[C@H]2C[C@H](NCCc3ccncc3)CC[C@]23CCCN13	none (no result: PolyA inhibitor, DAX1 inh-1, DAX1 inh-2)
Cn1nc(-c2ccccc2)cc1NS(=O)(=O)c1ccc(C#N)cc1	DAX1 inh-1 4.3
CC(=O)c1c(C)[nH]c(C(=O)NCCc2ccccc2)c1C	none
Nc1[nH]c(=O)ncc1-c1ccc([N+](=O)[O-])cc1	none (no result: PolyA inhibitor, DAX1 inh-1)
COc1ccc(N/C(C)=C/C(=S)Nc2ccccc2)cc1	hcDAF-12 act 10.2, hgDAF12 agonist 19.2
O=C(CSc1nc2ccccc2[nH]1)N/N=C/c1ccncc1	none (no result: DAX1 inh-1)
Cc1ccc2oc(-c3ccc(NC(=O)c4ccncc4)cc3O)nc2c1	hgDAF12 agonist 12
Fc1ccc2nc(-c3ccc(CN4CCC(c5nc6ccccc6[nH]5)CC4)cc3)c(-c3ccccc3)nc2c1	none (no result: PolyA inhibitor, DAX1 inh-1)
Cc1ccc(C(=O)Nc2ccc(F)cc2)o1	none
O=C(CCCc1cccs1)Nc1nc2c(s1)CCCC2	ssDAF12 agonist 1.0
O=C(NCc1ccccc1Cl)C1CCC(=O)N(CC2CCCCC2)C1 (stereo not given)	none
COc1cc(/C=C(\C#N)C(=O)Nc2cccc(C(=O)O)c2)ccc1OCc1ccc(C)cc1	hcDAF-12 act 6.5
O=C(COc1ncnc2ccccc12)c1ccc2c(c1)OCCO2	hgDAF12 agonist 11
OCc1ccc2c(c1)c(-c1ccc3c(c1)OCCO3)c(-c1ccccc1)n2-c1ccccc1	DAX1 inh-1 4.4 (no result: PolyA inhibitor)
CCn1c(C)nc2cc(NC(=O)Nc3cccc(C(C)=O)c3)ccc21	hgDAF12 agonist 12
O=C(N/N=C/c1ccccc1OC(F)F)C1=COCCO1	none
COc1ccc(OCc2cc(C(=O)NC(C)Cc3ccccn3)no2)c(Cl)c1 (stereo not given)	none
c1ccc(SCc2cc(-c3ccccc3)no2)cc1	none
COC(=O)[C@]12C[C@H](CC(=O)NCc3cccc(C(F)(F)F)c3)C(=O)N(CCc3ccc(OC)c(OC)c3)C1=C[C@H](C(C)C)O[C@@H]2C1CC1	none (no result: PolyA inhibitor, DAX1 inh-1)
COCC1CCN(C(=O)CCc2nnc(CCCCc3ccccc3)o2)CC1	none
O=C(CSc1nnc(-c2cccnc2)n1Cc1ccco1)Nc1ccc(Cl)c(Cl)c1	none (no result: PolyA inhibitor, DAX1 inh-1)
Cc1cc(C)cc(NC(=O)C2CCCN(c3ncccn3)C2)c1 (stereo not given)	none
CN(C)c1ccc(-c2nnc(SCC3CCCO3)n2C)cc1 (stereo not given)	DAX1 inh-1 4.8
